High-throughput results from PubChem.
HT1080NT lethal: qHTS for induction of synthetic lethality in tumor cells producing 2HG: qHTS for the HT-1080-NT fibrosarcoma cell line | HT-1080-NT fibrosarcoma viability, CellTiter-Glo ATP luminescence, 48 h | Potency, µM (doses to about 46.1 µM), inactives show top-dose activity, negative = less viability, usual class: cytotoxic | hit rate 1.6% among 360,000 | AID 686970, 2013;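 note: NT is the 2HG producing partner of a matched IDH1 knockdown line; 0% = DMSO-treated cells and -100% = media-only wells without cells; nearly all actives have a fitted effect of over 55% in size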
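Viability by CellTiter-Glo luminescence after 48 h compound exposure at 37C of HT-1080-NT cells (750/well, RPMI, 5% FBS). % activity scaled between DMSO wells and medium-only wells, then curve-fitted and categorized by curve class.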
MCF10A rerep: A quantitative high throughput screen for small molecules that induce DNA re-replication in MCF 10a normal breast cells; Potency, µM (doses to about 46.1 µM), for the others: at the highest dose activity, positive = re-replication, usual class: activators; MCF 10A DNA re-replication, Hoechst nuclear intensity, 48 h; hit rate 2.9% among 350,000; note: % of control where 0% means no effect; nearly all actives have a fitted effect of over 50% in size
HT1080 IDH1KD tx: qHTS for induction of synthetic lethality in tumor cells producing 2HG: qHTS for the HT-1080-IDH1KD cell line. HT-1080 IDH1 knockdown viability, ATP luminescence, 48 h. Potency, µM (series often up to 46.1 µM), inactives show at the top dose activity, negative = toxicity, most hits filed as cytotoxic. hit rate 2% among 360,000. AID 686971, 2013;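 note: 0% = DMSO wells and -100% = cell-free medium wells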
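Luminescent ATP read-out (CellTiter-Glo, 10 min at room temperature) after 48 h compound exposure at 37 °C gave viability of IDH1-knockdown HT-1080 cells. Activity was normalised to DMSO and cell-free wells, then fitted as concentration-response curves.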
KB-V1 MDR tox: qHTS assay for MDR1-selective chemotherapeutics: Primary screen using the drug-selected MDR subline cells KB-V1; KB-V1 MDR cells viability, CellTiter-Glo, 72 h; Potency, µM (series often up to 46.1 µM), usual class: cytotoxic; hit rate 3.4% among 400,000; note: % is set by controls: 0 for no effect and ±100 for the full control effect; nearly all actives have a fitted effect of over 60% in size
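qHTS viability screen in drug-selected KB-V1 MDR cells: 72 h compound treatment at 37 degrees C, ATP luminescence end point.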
SW480 rerep: A quantitative high throughput screen for small molecules that induce DNA re-replication in SW480 colon adenocarcinoma cells. hit rate 1.8% among 340,000. SW480 DNA re-replication, Hoechst DNA content imaging, 48 h. Potency, µM (top dose mostly 46.1 µM), for the others: at the highest dose re-replication activation, actives largely listed as activators; note: % of control where 0% means no effect; nearly all actives have a fitted effect of over 55% in size
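Image-based read-out: total Hoechst fluorescence of nuclei (405 nm excitation, 500-530 nm emission), with hits raising the fraction of high-intensity nuclei. SW480 colon cells incubated 48 hr with compounds at 37 C.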
KB-3-1 tox: qHTS assay for MDR1-selective chemotherapeutics: Primary screen using the parental adenocarcinoma cell KB-3-1; hit rate 1.4% among 400,000; Potency, µM (doses to about 46.1 µM), hits mostly cytotoxic; KB-3-1 viability, CellTiter-Glo ATP luminescence, 72 h; note: % is set by controls: 0 for no effect and ±100 for the full control effect; nearly all actives have a fitted effect of over 60% in size
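Luminescent ATP read-out (CellTiter-Glo) measures survival of drug-naive KB-3-1 cells after 72 h compound exposure at 37 °C. Titration series was screened from lowest to highest concentration, with DMSO vehicle plates as background controls.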
Active calls of the source: *. The list is not random: actives were taken first. Their share in the collection is about 7.9%. Calls come from the whole dose curve; as a rule, active = well fitted curve in the direction sought with a large enough effect; inconclusive = small, poorly fitted or top-dose-only effect, or another doubt; inactive = no such curve, though single readings can be large; an effect the other way counts as inactive or inconclusive. Potency is the fitted concentration of half-maximal effect.

For Cc1nc2ccccc2n1CC(=O)NN the results were HT1080NT lethal -7%, MCF10A rerep -3%, HT1080 IDH1KD tx -1%, KB-V1 MDR tox inactive, SW480 rerep -3% and KB-3-1 tox inactive.
Cc1cc(C)n2nc(CC(=O)NNC(=O)c3ccccc3Cl)nc2n1 was read as HT1080NT lethal 8%, MCF10A rerep 3%, HT1080 IDH1KD tx 10%, KB-V1 MDR tox inactive, SW480 rerep 0% and KB-3-1 tox inactive.
For CC(C)Nc1oc(Cc2cccc3ccccc23)nc1C#N the results were HT1080NT lethal -4%, MCF10A rerep 18%, HT1080 IDH1KD tx -13%, KB-V1 MDR tox 16µM*, SW480 rerep -5% and KB-3-1 tox inactive.
Screening Cc1sc(NC(=O)Cc2ccc3c(c2)OCO3)nc1-c1ccc2c(c1)CCN2C(=O)c1cccc(F)c1 returned HT1080NT lethal -4%, MCF10A rerep 3%, HT1080 IDH1KD tx -18%, KB-V1 MDR tox inactive, SW480 rerep -8% and KB-3-1 tox inactive.
N#CCCN1CCN(CCC#N)c2ccccc21 was read as HT1080NT lethal 1%, MCF10A rerep 5%, HT1080 IDH1KD tx 2%, KB-V1 MDR tox inconclusive, SW480 rerep -1% and KB-3-1 tox inconclusive.
For Cn1ccc2c(-c3cncc4ccccc34)cc3c(c21)C1CCC3C1 (configuration not stated) the results were HT1080NT lethal -18%, HT1080 IDH1KD tx -28%, KB-V1 MDR tox inactive and KB-3-1 tox inactive.
`Nc1nc(N2CCN(C(=O)c3ccco3)CC2)nc2ccc(Br)cc12` gave HT1080NT lethal inconclusive, MCF10A rerep inconclusive, HT1080 IDH1KD tx -13%, KB-V1 MDR tox 21µM*, SW480 rerep -82% and KB-3-1 tox inconclusive.
Cc1[nH]c2ccccc2c1/C=C/c1cc[n+](C)cc1 was read as HT1080NT lethal -23%, MCF10A rerep -4%, HT1080 IDH1KD tx -7%, KB-V1 MDR tox inactive, SW480 rerep 6% and KB-3-1 tox 10µM*.
`CSc1nc(SCC(=O)NCc2ccco2)c2c3c(sc2n1)COC(C)(C)C3` gave HT1080NT lethal 7.9µM*, MCF10A rerep inconclusive, HT1080 IDH1KD tx 7.1µM*, KB-V1 MDR tox 3.7µM*, SW480 rerep inconclusive and KB-3-1 tox inactive.
For Cc1ccc(C(=O)CSc2nnc(-c3cccnc3)n2N)cc1 the results were HT1080NT lethal inconclusive, MCF10A rerep inconclusive, HT1080 IDH1KD tx inconclusive, KB-V1 MDR tox 7.3µM*, SW480 rerep inconclusive and KB-3-1 tox inconclusive.
For COc1cc(C(=O)NNC(=S)NC(=O)c2ccc(F)cc2)cc(OC)c1OC the results were HT1080NT lethal -28%, MCF10A rerep 23µM*, HT1080 IDH1KD tx inconclusive, KB-V1 MDR tox inconclusive, SW480 rerep inconclusive and KB-3-1 tox inactive.
`COc1ccc(N2CCN(Cc3cc4c(cc3Br)OCCO4)CC2)cc1` gave HT1080NT lethal -16%, MCF10A rerep 13%, HT1080 IDH1KD tx -17%, KB-V1 MDR tox inconclusive, SW480 rerep 2% and KB-3-1 tox inconclusive.
